This note sets out measurements from PubChem BioAssay (NCI).

Compounds without any hit were thinned out: in the full panel of roughly 79,000, 15% have a hit. A number with no mark means an inactive call. The source made the active and inactive calls. Cut-off read from the data, not from the text of the source: active = growth inhibition above about 70%; inactive = the rest.

Experiment [1] can be described thus: NCI Yeast Anticancer Drug Screen. Data for the rad50 strain (AID 155).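 Note: 0% = growth of vehicle-only cultures of the same strain.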 The note with it: S. cerevisiae rad50 strain growth inhibition, stronger effect = higher value. In a few lines:
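Cells are treated with compound, grown, and their growth is then scored against vehicle-only cultures of the same repair-deficient yeast strain.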

Experiment [2] is described as follows: NCI Yeast Anticancer Drug Screen. Data for the mec2-1 strain (AID 157). To be noted: S. cerevisiae mec2-1 strain, stronger effect = higher value. The method in brief: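 mec2-1 yeast strain, carrying an alteration in DNA damage repair or cell cycle control, was exposed to compounds; growth inhibition was measured relative to vehicle-treated controls.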
Experiment [3] is described as follows: NCI Yeast Anticancer Drug Screen. Data for the sgs1 mgt1 strain (AID 161).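 Note: 0% = growth of cultures given vehicle only.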 To be noted: S. cerevisiae sgs1 mgt1 strain, stronger effect = higher value. The method in brief: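 Growth of a repair-deficient yeast mutant was monitored after compound treatment and expressed as inhibition relative to vehicle-treated cultures.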
Experiment [4] in a line: NCI Yeast Anticancer Drug Screen. Data for the cln2 rad14 strain (AID 165).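 Note: 0% = growth equal to vehicle treated cultures.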 The note with it: S. cerevisiae cln2 rad14 strain, stronger effect = higher value. The method in brief:
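Yeast carrying cln2 and rad14 alterations (cell cycle control and DNA damage repair) were exposed to compounds. Growth inhibition was measured against vehicle-treated controls.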

Experiment [5] in a line: NCI Yeast Anticancer Drug Screen. Data for the bub3 strain (AID 167). To be noted: S. cerevisiae bub3 mutant strain, stronger effect = higher value. In a few lines: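 Part of a panel of yeast mutants defective in DNA damage repair or cell cycle regulation. Each strain is grown with compound, and inhibition is calculated relative to solvent-treated cultures.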
Experiment [6] in a line: NCI Yeast Anticancer Drug Screen. Data for the mlh1 rad18 strain (AID 175). The note with it: S. cerevisiae mlh1 rad18 strain growth inhibition, stronger effect = higher value. In a few lines: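 Growth inhibition of the yeast strain was measured after compound exposure and expressed relative to vehicle-treated controls. The strain carries defined defects in DNA damage repair.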
The mark [7] stands for this setting: at 5.0 µM (retest, dose inferred, filed as 0.5).
Setting [8] is: at 50.0 µM (retest, dose inferred, filed as 5.0).

For `NC(=Nc1cc2ccccc2c2ccccc12)Nc1cc2ccccc2c2ccccc12`, the growth inhibition in experiment [1] (setting [7]) was 87% (active); in experiment [1] (setting [8]), 97% (active); in experiment [1] (at 50.0 µM), 85.8% (active); in experiment [2] (setting [7]) it was 91% (active); in experiment [2] (setting [8]), 99% (active); in experiment [2] (at 50.0 µM), 77.2% (active). Further, the growth inhibition in experiment [3] (setting [7]) is 89% (active); in experiment [3] (setting [8]), 99% (active); in experiment [3] (at 50.0 µM), 95.3% (active); in experiment [4] (setting [7]), 45%; in experiment [4] (setting [8]) it was 96% (active); in experiment [4] (at 50.0 µM) it was 95% (active). For the same compound, the growth inhibition is 35% in experiment [5] (setting [7]); 97% (active) in experiment [5] (setting [8]); 97.7% (active) in experiment [5] (at 50.0 µM); 97% (active) in experiment [6] (setting [7]); 97% (active) in experiment [6] (setting [8]); 97.5% (active) in experiment [6] (at 50.0 µM).
Regarding `Cn1c(-c2ccccc2)c(CCNC(=O)C2CCC2)c2ccccc21`, the growth inhibition is 18% in experiment [1] (setting [7]); 18% in experiment [1] (setting [8]); 81.2% (active) in experiment [1] (at 50.0 µM); 14% in experiment [2] (setting [7]); 14% in experiment [2] (setting [8]); 86% (active) in experiment [2] (at 50.0 µM). The growth inhibition in experiment [3] (setting [7]) is 12%; in experiment [3] (setting [8]), 12%; in experiment [3] (at 50.0 µM) it was 79.2% (active); in experiment [4] (setting [7]) it was 7%; in experiment [4] (setting [8]), 7%; in experiment [4] (at 50.0 µM), 77.3% (active). The growth inhibition in experiment [5] (setting [7]) is 11%; in experiment [5] (setting [8]), 11%; in experiment [5] (at 50.0 µM), 79.2% (active); in experiment [6] (setting [7]), 18%; in experiment [6] (setting [8]), 18%; in experiment [6] (at 50.0 µM) it was 75.2% (active).
`CCC1(CC)COC(C)(C(=O)O)OC1`: the growth inhibition was -155% in experiment [1] (setting [7]); -176% in experiment [1] (setting [8]); 56.9% in experiment [1] (at 50.0 µM); -50% in experiment [2] (setting [7]); -62% in experiment [2] (setting [8]); 11.1% in experiment [2] (at 50.0 µM). Moreover, the growth inhibition is -68% in experiment [3] (setting [7]); -69% in experiment [3] (setting [8]); -2.95% in experiment [3] (at 50.0 µM); -51% in experiment [4] (setting [7]); -77% in experiment [4] (setting [8]); -41.4% in experiment [4] (at 50.0 µM). Moreover, the growth inhibition in experiment [5] (setting [7]) was -65%; in experiment [5] (setting [8]), -71%; in experiment [5] (at 50.0 µM), 6.2%; in experiment [6] (setting [7]), -127%; in experiment [6] (setting [8]) it was -168%; in experiment [6] (at 50.0 µM), -6.2%.
Regarding `Cc1cc2oc3c(ccc(=O)n3C)c(=O)c2c(C)c1Cl`, the growth inhibition in experiment [1] (setting [7]) is 9%; in experiment [1] (setting [8]) it was 38%; in experiment [1] (at 50.0 µM) it was 53.7%; in experiment [2] (setting [7]) it was 10%; in experiment [2] (setting [8]) it was 23%; in experiment [2] (at 50.0 µM), 29.4%. The growth inhibition in experiment [3] (setting [7]) was 22%; in experiment [3] (setting [8]), 21%; in experiment [3] (at 50.0 µM), 54.8%; in experiment [4] (setting [7]), 20%; in experiment [4] (setting [8]) it was 13%; in experiment [4] (at 50.0 µM), 25.9%. In addition, the growth inhibition in experiment [5] (setting [7]) is 18%; in experiment [5] (setting [8]) it was 10%; in experiment [5] (at 50.0 µM), 30.2%; in experiment [6] (setting [7]), 11%; in experiment [6] (setting [8]), 48%; in experiment [6] (at 50.0 µM) it was 17.9%.
Turning to `CC1CC(=O)OC(C(=O)c2ccccc2)N1c1ccc(C(F)(F)F)cc1N` (stereo not given), the growth inhibition in experiment [1] (setting [7]) is 4%; in experiment [1] (setting [8]), 30%; in experiment [1] (at 50.0 µM), 81.6% (active); in experiment [2] (setting [7]) it was 11%; in experiment [2] (setting [8]) it was 11%; in experiment [2] (at 50.0 µM) it was 65%. In addition, the growth inhibition in experiment [3] (setting [7]) was 8%; in experiment [3] (setting [8]), 38%; in experiment [3] (at 50.0 µM), 59.4%; in experiment [4] (setting [7]), 0%; in experiment [4] (setting [8]), 2%; in experiment [4] (at 50.0 µM) it was 56.4%. Further, the growth inhibition in experiment [5] (setting [7]) is 2%; in experiment [5] (setting [8]) it was 10%; in experiment [5] (at 50.0 µM), 32.2%; in experiment [6] (setting [7]) it was 3%; in experiment [6] (setting [8]), 27%; in experiment [6] (at 50.0 µM), 88.4% (active).
For the compound `CC(=O)c1c(O)c(C)c(O)c2c1OC1=CC(=O)c3c(C)noc3C12C` (stereo not given), the growth inhibition in experiment [1] (setting [7]) was -1%; in experiment [1] (setting [8]), 10%; in experiment [1] (at 50.0 µM), 24.9%; in experiment [2] (setting [7]) it was -3%; in experiment [2] (setting [8]), 7%; in experiment [2] (at 50.0 µM), 26.1%. In addition, the growth inhibition is -2% in experiment [3] (setting [7]); 10% in experiment [3] (setting [8]); -2.55% in experiment [3] (at 50.0 µM); 10% in experiment [4] (setting [7]); 16% in experiment [4] (setting [8]); 25.3% in experiment [4] (at 50.0 µM). The growth inhibition is -9% in experiment [5] (setting [7]); 1% in experiment [5] (setting [8]); 12.8% in experiment [5] (at 50.0 µM); -1% in experiment [6] (setting [7]); 10% in experiment [6] (setting [8]); 54.1% in experiment [6] (at 50.0 µM).
With `CCN(CC)CCNc1c2ccccc2nc2cccc([N+](=O)[O-])c12`, the growth inhibition in experiment [1] (setting [7]) was 88% (active); in experiment [1] (setting [8]), 97% (active); in experiment [1] (at 50.0 µM), 68.2%; in experiment [2] (setting [7]), 95% (active); in experiment [2] (setting [8]), 99% (active); in experiment [2] (at 50.0 µM), 61.4%. The growth inhibition was 94% (active) in experiment [3] (setting [7]); 99% (active) in experiment [3] (setting [8]); 55% in experiment [3] (at 50.0 µM); 85% (active) in experiment [4] (setting [7]); 98% (active) in experiment [4] (setting [8]); 86.5% (active) in experiment [4] (at 50.0 µM). Besides, the growth inhibition in experiment [5] (setting [7]) is 93% (active); in experiment [5] (setting [8]) it was 99% (active); in experiment [5] (at 50.0 µM) it was 2.85%; in experiment [6] (setting [7]), 92% (active); in experiment [6] (setting [8]) it was 97% (active); in experiment [6] (at 50.0 µM), 62.9%.
Regarding `C=Cc1nc(N)nc(-c2ccc(C)cc2)n1`, the growth inhibition was 7% in experiment [1] (setting [7]); 91% (active) in experiment [1] (setting [8]); 92.3% (active) in experiment [1] (at 50.0 µM); 12% in experiment [2] (setting [7]); 94% (active) in experiment [2] (setting [8]); 91.3% (active) in experiment [2] (at 50.0 µM). The growth inhibition is 3% in experiment [3] (setting [7]); 95% (active) in experiment [3] (setting [8]); 92.6% (active) in experiment [3] (at 50.0 µM); -8% in experiment [4] (setting [7]); 74% (active) in experiment [4] (setting [8]); 49.2% in experiment [4] (at 50.0 µM). The growth inhibition in experiment [5] (setting [7]) was 6%; in experiment [5] (setting [8]), 93% (active); in experiment [5] (at 50.0 µM) it was 86% (active); in experiment [6] (setting [7]), 7%; in experiment [6] (setting [8]), 96% (active); in experiment [6] (at 50.0 µM), 95.2% (active).
As for `CC1OC(OC2C(Oc3c(-c4ccc(O)c(O)c4O)oc4cc(O)ccc4c3=O)OC(CO)C(O)C2O)C(O)C(O)C1O` (stereo not given), the growth inhibition in experiment [1] (setting [7]) is -4%; in experiment [1] (setting [8]) it was -8%; in experiment [1] (at 50.0 µM) it was 22.9%; in experiment [2] (setting [7]), -5%; in experiment [2] (setting [8]), 0%; in experiment [2] (at 50.0 µM) it was -5.3%. Also, the growth inhibition in experiment [3] (setting [7]) is -5%; in experiment [3] (setting [8]), 1%; in experiment [3] (at 50.0 µM), -7.95%; in experiment [4] (setting [7]), 7%; in experiment [4] (setting [8]), 0%; in experiment [4] (at 50.0 µM), -8.85%. Moreover, the growth inhibition was -1% in experiment [5] (setting [7]); 0% in experiment [5] (setting [8]); 3.25% in experiment [5] (at 50.0 µM); -5% in experiment [6] (setting [7]); -6% in experiment [6] (setting [8]); -10.7% in experiment [6] (at 50.0 µM).
For the compound `COc1ccc2c(c1)CC[C@@H]1[C@@H]2CC[C@]2(C)/C(=N/OCCN3CCCC3)CC[C@@H]12`, the growth inhibition in experiment [1] (setting [7]) is 95% (active); in experiment [1] (setting [8]) it was 99% (active); in experiment [1] (at 50.0 µM), 89.5% (active); in experiment [2] (setting [7]) it was 38%; in experiment [2] (setting [8]), 99% (active); in experiment [2] (at 50.0 µM), 91.8% (active). Further, the growth inhibition in experiment [3] (setting [7]) was 24%; in experiment [3] (setting [8]) it was 96% (active); in experiment [3] (at 50.0 µM), 92.1% (active); in experiment [4] (setting [7]) it was 46%; in experiment [4] (setting [8]), 98% (active); in experiment [4] (at 50.0 µM), 89.7% (active). The growth inhibition in experiment [5] (setting [7]) is 49%; in experiment [5] (setting [8]) it was 97% (active); in experiment [5] (at 50.0 µM), 91.1% (active); in experiment [6] (setting [7]), 39%; in experiment [6] (setting [8]), 99% (active); in experiment [6] (at 50.0 µM), 91.1% (active).
